Four compounds from PubChem BioAssay (EPA / NIEHS) can be followed below.

Molecules are shown by their SMILES. Active and inactive are the calls of the source. How the source made its calls: active means hit-call score of the fitted dose curve at least 0.9, where 1 is the maximum; inactive means score below 0.9.

The nature of assay [1]: APR_HepG2_CellLoss_72hr: Apredica 72-hour HepG2 Assay for Cell Loss (AID 2282915). The following applies: high-content imaging. The method, boiled down: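 HepG2 cells exposed 72 h to compound at 0.39–200 uM (10 concentrations, duplicate) in 0.5% DMSO. Fixed with 3.7% formaldehyde and Hoechst 33342-stained. Imaged at 20x; nuclear count gives cell number, fitted bidirectionally versus DMSO.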

The nature of assay [2]: APR_HepG2_P-H2AX_72hr: Apredica 72-hour HepG2 Assay for H2AX Phosphorylation (AID 2282916).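 Further: phospho-histone H2A.x immunostain intensity per cell marking DNA damage.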 The following applies: imaging, actives raise or lower the signal. An outline of the steps:
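HepG2; cpd 0.39–200 uM ×10 conc, duplicates; 0.5% DMSO; 72 hr. Fix 3.7% formaldehyde 30 min RT, 0.5% Triton X-100 10 min. Anti-phospho-H2A.x 1:200 + Hoechst 2 ug/mL, 60 min RT; ArrayScan imaging.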

The nature of assay [3]: APR_HepG2_MitoMembPot_72hr: Apredica 72-hour HepG2 Assay for Mitochondrial Membrane Potential (AID 2282917). The following applies: imaging, actives raise or lower the signal. An outline of the steps:
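HepG2 cells dosed 72 hr with compound at 0.39–200 uM in duplicate, 0.5% v/v DMSO final. Mitochondria stained with 250 nM MitoTracker Red CMXRos for 30 min before formaldehyde fixation, imaged by high-content fluorescence; bidirectional fit versus DMSO.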

Assay [4] in a line: APR_HepG2_MitoticArrest_72hr: Apredica 72-hour HepG2 Assay for Mitotic Arrest (AID 2282918). The following applies: high-content imaging, actives raise or lower the signal. An outline of the steps:
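HepG2 cells treated 72 h at 0.39–200 uM, 0.5% DMSO final; formaldehyde-fixed, stained with Hoechst 33342 and phospho-histone H3 antibody, imaged by high-content fluorescence; bidirectional fit versus DMSO.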

The nature of assay [5]: APR_HepG2_MicrotubuleCSK_72hr: Apredica 72-hour HepG2 Assay for Microtubule CSK Stabilty (AID 2282919). To be noted: HepG2 microtubule cytoskeleton, high-content imaging, actives raise or lower the signal. An outline of the steps:
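HepG2 cells were exposed 72 hr to compound at 0.39–200 uM in duplicate (0.5% DMSO final), then fixed and permeabilized. Alpha-tubulin immunofluorescence was imaged by high-content microscopy, with bidirectional fitting against DMSO and taxol as positive control.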

Assay [6] in a line: APR_HepG2_P-H2AX_24hr: Apredica 24-hour HepG2 Assay for H2AX Phosphorylation (AID 2282920). To be noted: high-content imaging, actives raise or lower the signal. An outline of the steps:
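HepG2 cells dosed 24 h at 0.39–200 uM (10 points, duplicate, 0.5% DMSO final). Formaldehyde-fixed and permeabilized, then immunostained for phospho-H2A.x with Hoechst. Fluorescence quantified by high-content imaging, fitted bidirectionally versus DMSO.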

Assay [7] is described as follows: APR_HepG2_StressKinase_72hr: Apredica 72-hour HepG2 Assay for Stress Kinase (AID 2282921). The following applies: HepG2 stress kinase (phospho-c-Jun) imaging, actives raise or lower the signal. The method, boiled down:
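Dose 0.39–200 uM (10 pts, duplicate), 0.5% DMSO; 72 h; fix 3.7% formaldehyde 30 min RT; Triton permeabilize; anti-phospho-c-Jun/Cy3 + Hoechst 60 min RT; image 20x; fit gain/loss vs DMSO.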

Assay [8] is described as follows: APR_HepG2_StressKinase_24hr: Apredica 24-hour HepG2 Assay for Stress Kinase (AID 2282922). To be noted: HepG2 stress kinase (phospho-c-Jun) imaging, actives raise or lower the signal. An outline of the steps: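 HepG2 cells exposed 24 h to 0.39–200 uM compound in duplicate (0.5% v/v DMSO final). Cells fixed in 3.7% formaldehyde, permeabilized and immunostained for phospho-c-Jun; read by high-content fluorescence imaging, fitted bidirectionally against DMSO.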

Assay [9] in a line: APR_HepG2_p53Act_72hr: Apredica 72-hour HepG2 Assay for p53 Activation (AID 2282923).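 Further: average cellular p53 protein immunofluorescence intensity in HepG2 cells.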 The following applies: high-content imaging, actives raise or lower the signal. An outline of the steps:
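10-pt conc. 0.39–200 uM, duplicate, 0.5% DMSO; 72 hr exposure; 3.7% formaldehyde fix, 0.5% Triton perm; sheep anti-p53/Cy5 + Hoechst; ArrayScan 20x, 6 images/well; gain/loss fit vs DMSO.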

The nature of assay [10]: APR_HepG2_MitoMass_72hr: Apredica 72-hour HepG2 Assay for Mitochondrial Mass (AID 2282924).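 Further: MitoTracker Red CMXRos stain intensity per cell imaged as mitochondrial mass.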 The following applies: high-content imaging, actives raise or lower the signal. An outline of the steps: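 HepG2 cells dosed 72 hr at 0.39–200 uM (0.5% DMSO), in duplicate. MitoTracker Red CMXRos 250 nM loaded 30 min before formaldehyde fixation; high-content fluorescence imaging, bidirectional fit versus DMSO.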

Assay [11] can be described thus: APR_HepG2_NuclearSize_72hr: Apredica 72-hour HepG2 Assay for Nuclear Size (AID 2282925). To be noted: high-content imaging, actives raise or lower the signal. The method, boiled down: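 HepG2 cells dosed 72 h at 0.39–200 uM (10 concentrations, duplicate) in 0.5% v/v DMSO final. Fixed, Hoechst 33342-stained nuclei imaged; nuclear diameter measured by automated image analysis. Bidirectional fit versus DMSO.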

The nature of assay [12]: ATG_CRE_CIS: Attagene CIS-FACTORIAL HepG2 Assay for human cAMP Responsive Element (CRE) binding protein 3 (AID 2282926). The following applies: HepG2 CRE cis-reporter, Attagene multiplexed mRNA; actives raise or lower the signal. The method, boiled down: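 HepG2 cells transiently transfected with cis-element-driven multiple reporter transcription units; CRE reporter mRNA measured 24 h after dosing by RT-PCR, 6-FAM labelling, HpaI digestion and capillary electrophoresis. Bidirectional fit versus DMSO baseline.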

Assay [13] addresses CCAAT/enhancer-binding protein beta (Homo sapiens) (UniProt P17676). Nature of the assay: ATG_C_EBP_CIS: Attagene CIS-FACTORIAL HepG2 Assay for human CCAAT/Enhancer Binding Protein (C/EBP) beta (AID 2282927). The following applies: HepG2 Attagene cis-factorial transcription factor reporter; actives raise or lower the signal. An outline of the steps: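 HepG2 transiently transfected with multiplexed reporter units under cis-regulatory promoters reporting endogenous C/EBPb activity. After 24 h exposure, reporter mRNA assayed by RT-PCR, fluorescent labelling, HpaI digestion and capillary electrophoresis; bidirectional fitting versus DMSO.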

Assay [14] can be described thus: ATG_CMV_CIS: Attagene CIS-FACTORIAL HepG2 Assay for human CMV (Internal Marker) (AID 2282928).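 Further: endpoint acts as a background internal control marker rather than a target.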 The following applies: HepG2 CMV promoter reporter, transcription factor profiling; actives raise or lower the signal. The method, boiled down: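 Cell system: HepG2, transiently transfected multiple reporter units under cis promoters. Exposure: 24 h. Detection: RT-PCR, FAM labeling, HpaI digestion, capillary electrophoresis. Analysis: bidirectional, DMSO baseline.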

Assay [15] in a line: ATG_DR4_LXR_CIS: Attagene CIS-FACTORIAL HepG2 Assay for human Liver X Receptor (LXR), DR4 submotif (AID 2282929). The following applies: HepG2 Attagene DR4 cis-reporter, mRNA transcription; actives raise or lower the signal. An outline of the steps:
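Cells were transfected with multiple reporter transcription units, exposed to chemicals for 24 hours, then lysed for RNA. Reporter mRNA induction was measured by RT-PCR with capillary electrophoresis detection and fitted in both directions relative to DMSO.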

The nature of assay [16]: ATG_AP_2_CIS: Attagene CIS-FACTORIAL HepG2 Assay for human Activator Protein 2 (AP-2) (AID 2282932). The following applies: HepG2 AP-2 cis-reporter, Attagene transcription factor profiling; actives raise or lower the signal. The method, boiled down: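 HepG2 cells transiently transfected with cis-element reporter units and exposed for 24 h. Reporter mRNA measured by RT-PCR, FAM labelling, HpaI digestion and capillary electrophoresis. Changes in either direction fitted relative to DMSO.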

The nature of assay [17]: ATG_BRE_CIS: Attagene CIS-FACTORIAL HepG2 Assay for human Bone Morphogenetic Protein (BMP) Response Element (BRE) (AID 2282933). To be noted: HepG2 BMP response element reporter, Attagene transcription factor profiling; actives raise or lower the signal. An outline of the steps:
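Endogenous transcription factor activity read in transiently transfected HepG2 cells after 24 h chemical exposure. Bidirectional curve fitting against DMSO; readout is reporter transcript level by RT-PCR with capillary electrophoresis of labelled products.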

Assay [18] deals with Aryl hydrocarbon receptor (Homo sapiens) (UniProt P35869). Briefly: ATG_Ahr_CIS: Attagene CIS-FACTORIAL HepG2 Assay for human Aryl Hydrocarbon Receptor (Ahr) (AID 2282930). To be noted: HepG2 AhR cis-factorial reporter transcription; actives raise or lower the signal. An outline of the steps:
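HepG2 cells transiently transfected with cis-element-driven multiplexed reporter units; endogenous AhR activity read as reporter mRNA 24 h after dosing, via RT-PCR, 6-FAM labelling, HpaI digestion and capillary electrophoresis. Bidirectional fit relative to DMSO.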

A short description of assay [19]: ATG_AP_1_CIS: Attagene CIS-FACTORIAL HepG2 Assay for human Activator Protein 1 (AP-1) (AID 2282931). To be noted: HepG2 Attagene cis-factorial AP-1 reporter mRNA; actives raise or lower the signal. The method, boiled down:
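Endogenous transcription-factor activity in human HepG2 liver cells is read through a cis-promoter reporter transcript, sampled 24 h after dosing. Detection uses RT-PCR with capillary electrophoresis; values come from bidirectional fitting relative to DMSO.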

One may read the AC50 as the concentration at which the activity in the assay is half-maximal.

Sequence of CCAAT/enhancer-binding protein beta (Homo sapiens) (P17676 whole entry, looked up): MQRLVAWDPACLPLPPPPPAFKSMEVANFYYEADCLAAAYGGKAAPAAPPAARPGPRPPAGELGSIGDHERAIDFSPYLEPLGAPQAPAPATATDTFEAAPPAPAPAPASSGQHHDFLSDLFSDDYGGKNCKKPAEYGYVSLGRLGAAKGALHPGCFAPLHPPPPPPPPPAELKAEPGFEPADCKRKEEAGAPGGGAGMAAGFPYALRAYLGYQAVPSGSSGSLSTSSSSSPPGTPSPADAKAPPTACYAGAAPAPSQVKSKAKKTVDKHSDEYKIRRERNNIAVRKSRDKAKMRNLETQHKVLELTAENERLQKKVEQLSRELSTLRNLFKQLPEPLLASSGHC
Sequence of Aryl hydrocarbon receptor (Homo sapiens) (P35869 whole entry, looked up): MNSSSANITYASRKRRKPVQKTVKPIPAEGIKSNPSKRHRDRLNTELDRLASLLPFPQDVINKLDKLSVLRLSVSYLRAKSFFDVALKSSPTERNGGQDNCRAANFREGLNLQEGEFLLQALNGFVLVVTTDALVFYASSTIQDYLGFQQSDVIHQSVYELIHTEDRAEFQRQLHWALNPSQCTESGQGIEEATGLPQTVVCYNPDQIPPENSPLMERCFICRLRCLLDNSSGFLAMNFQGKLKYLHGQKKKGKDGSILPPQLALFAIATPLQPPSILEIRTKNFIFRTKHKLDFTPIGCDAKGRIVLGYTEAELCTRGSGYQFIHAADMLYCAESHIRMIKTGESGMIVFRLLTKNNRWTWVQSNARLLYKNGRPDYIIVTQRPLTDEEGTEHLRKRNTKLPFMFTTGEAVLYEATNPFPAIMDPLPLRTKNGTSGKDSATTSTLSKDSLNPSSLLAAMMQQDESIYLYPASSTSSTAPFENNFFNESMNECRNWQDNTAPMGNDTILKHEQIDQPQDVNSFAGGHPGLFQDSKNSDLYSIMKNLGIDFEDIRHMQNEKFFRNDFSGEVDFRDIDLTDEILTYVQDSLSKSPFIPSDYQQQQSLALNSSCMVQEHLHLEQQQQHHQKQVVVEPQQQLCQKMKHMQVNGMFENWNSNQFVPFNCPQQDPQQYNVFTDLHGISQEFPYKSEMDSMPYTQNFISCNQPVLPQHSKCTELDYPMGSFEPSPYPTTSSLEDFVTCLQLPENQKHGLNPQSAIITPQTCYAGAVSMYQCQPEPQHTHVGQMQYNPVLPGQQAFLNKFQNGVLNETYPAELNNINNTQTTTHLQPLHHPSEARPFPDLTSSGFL

Consider `N#Cc1c[nH]cc1-c1cccc2c1OC(F)(F)O2`, for which the AC50 was 13 µM (active) in assay [1]; 16.1 µM (active) in assay [2]; 19.3 µM (active) in [5]; 3.5 µM (active) in [10]; 10.8 µM (active) in assay [12]; 8.24 µM (active) in assay [13]. For the same compound, the AC50 in assay [14] is 29 µM (active); in assay [15], 1.19 µM (active); in [16] it was 13.5 µM (active); in assay [17], 22.2 µM (active). Further, the compound was classed as inactive in assay [3], in assay [4], in [6], in assay [7], in assay [8] and in [9]. For the same compound, the compound was classed as inactive in [11].
On to `CCCCC(O)(Cn1cncn1)c1ccc(Cl)cc1Cl` (stereo unspecified), for which the AC50 in assay [1] was 74.4 µM (active); in assay [6], 109 µM (active); in assay [7], 122 µM (active); in assay [9] it was 120 µM (active); in assay [14] it was 19.5 µM (active); in assay [17] it was 33.3 µM (active). Besides, the outcome in assay [2], in [3], in assay [4], in [5], in assay [8] and in [10] was inactive. In addition, the compound was called inactive in [11], in assay [12], in assay [13], in assay [18] and in assay [16].
With `CCN(CC)C(=O)C(C)Oc1cccc2ccccc12` (stereo unspecified), the half-maximal activity concentration (AC50) in assay [1] was 77.6 µM (active); in [12], 2.24 µM (active); in assay [13], 1.2 µM (active); in assay [18], 14.9 µM (active); in [17], 14.4 µM (active). The call in assay [2], in assay [3], in assay [4], in assay [5], in assay [6] and in assay [8] was inactive. Besides, the compound was called inactive in assay [9], in [10], in assay [11], in assay [14], in assay [15] and in [19]. Moreover, the result in [16] was inactive.
Consider `CC(C)N1C(=O)N(c2ccccc2)CSC1=NC(C)(C)C`, for which the half-maximal activity concentration (AC50) in [1] is 42.5 µM (active); in assay [5], 32.6 µM (active); in [6], 111 µM (active). For the same compound, the outcome in [2], in assay [3], in assay [4], in [7], in assay [8] and in [9] was inactive. Moreover, the compound was called inactive in [10], in [11], in assay [12], in assay [13], in assay [14] and in assay [15]. Also, the call in [18], in assay [19], in [16] and in assay [17] was inactive.
